Myeloid diff 2: induction of myeloid progenitor differentiation, primary screen, cell-based, flow cytometry, MLPCN library | ER-HoxA9 myeloid progenitors, lysozyme-GFP differentiation | calls only at 10 µM | 360,000 tested, 1% active;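 active = normalized GFP-positive differentiation at or above the plate's own cutoff, the solvent-only control mean plus 3 SD; inconclusive = no clear call, values can overlap the other calls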;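 note: cells exposed to compound for four days before flow analysis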
ABCB6 inh 2: ABCB6 transporter inhibitors, primary screen, K562-ABCB6 cells, flow cytometry, MLPCN library; K562-ABCB6 porphyrin accumulation, 1 h; hits give low values; fluorescence ratio to DMSO, % at 10 µM; 360,000 tested, 0.19% active;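 active = fluorescence ratio to DMSO below 75%, the collection mean minus 3 SD; inconclusive = too few cells collected in the well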;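 note: signal is porphyrin accumulated inside mitochondria; lower ratio means ABCB6 inhibition with less porphyrin fluorescence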
Vif inh: HIV Vif self-association inhibitors, primary screen, imaging, HEK293T, single point; AID 602346, 2012; inhibition, % at 7.49 µM; HEK293T cells, Vif self-association by quenched fluorescence, 24 h; 340,000 tested, 0.35% active; in the data active = inhibition above about 50%, passing the limit was not always enough; inconclusive = no clear call, values can overlap the other calls; inactive = below about 31%
RAD54 branch: inhibitors of human RAD54 branch migration, primary screen, biochemical, fluorescence, single point; DNA repair and recombination protein RAD54-like (Homo sapiens), Q92698; RAD54 Holliday junction branch migration, FAM/BHQ fluorescence; inhibition, % at 10.4 µM; 360,000 tested, 0.14% active; AID 602329, 2012;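 active = mean normalized replicate activity at least 40 and at least half of replicates scoring 40 or more; inconclusive = only one of the two criteria met; inactive = mean below 40 and under half of replicates reaching 40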;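 note: inhibitors cause a drop in the FAM fluorescence signal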
Target sequence (Q92698 whole entry, looked up): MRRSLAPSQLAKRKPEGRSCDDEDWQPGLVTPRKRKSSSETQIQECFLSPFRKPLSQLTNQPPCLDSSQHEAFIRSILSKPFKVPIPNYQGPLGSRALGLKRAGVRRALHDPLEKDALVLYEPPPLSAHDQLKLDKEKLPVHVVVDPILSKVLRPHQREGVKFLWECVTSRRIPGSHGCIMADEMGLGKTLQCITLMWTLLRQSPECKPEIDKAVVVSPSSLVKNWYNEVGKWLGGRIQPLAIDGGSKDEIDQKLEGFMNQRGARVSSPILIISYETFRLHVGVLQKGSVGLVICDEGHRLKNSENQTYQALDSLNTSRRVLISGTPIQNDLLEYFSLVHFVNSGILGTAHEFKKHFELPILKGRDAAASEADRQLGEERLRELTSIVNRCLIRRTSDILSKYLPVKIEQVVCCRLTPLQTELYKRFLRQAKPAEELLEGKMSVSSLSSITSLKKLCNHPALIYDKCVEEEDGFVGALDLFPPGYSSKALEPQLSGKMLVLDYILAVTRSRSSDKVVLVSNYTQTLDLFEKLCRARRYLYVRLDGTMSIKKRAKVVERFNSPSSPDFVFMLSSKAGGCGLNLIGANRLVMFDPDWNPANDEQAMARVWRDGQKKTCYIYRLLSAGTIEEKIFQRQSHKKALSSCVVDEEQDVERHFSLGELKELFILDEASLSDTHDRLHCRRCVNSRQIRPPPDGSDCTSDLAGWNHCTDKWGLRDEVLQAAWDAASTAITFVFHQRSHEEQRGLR
Glyco luc inh: increase of ERlucT glycosylation luciferase signal, primary screen, N-linked glycosylation inhibitor project, D54 ERlucT cells, luminescence, set 2; D54 ERlucT glycosylation luciferase reporter, 24 h; percent of 100 nM tunicamycin response; reporter increase, % at 12.5 µM; 360,000 tested, 0.23% active; AID 588692, 2011;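 active = mean luciferase reporter signal, scaled so untreated is 0 and the glycosylation-blocking control 100, at or above a set limit in every replicate; inconclusive = mean reaches the limit but not every replicate does; inactive = mean below the limit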;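 note: luciferase carries N-glycosylation sites so blocking glycosylation raises the light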
Numbers stand for hits; . = inactive; ? = inconclusive; / = no result given; + = active, no number. Sampled rows, rich in hits. Any-hit rate of the full collection: about 1.6%.

SMILES | Myeloid diff 2 | ABCB6 inh 2 | Vif inh | RAD54 branch | Glyco luc inh
N=c1c(C(=O)NCCN2CCOCC2)cc2c(=O)n3ccccc3nc2n1Cc1ccc(F)cc1 | . | . | . | . | .
O=C(Cc1ccccc1)N1C[C@H]2[C@@H](c3ccccc31)[C@@H](CO)N2C(=O)C1CC1 | / | / | / | . | /
CC(C)C(N)c1csc(NC(=O)Nc2cccc(Cl)c2)n1 (stereo unspecified) | + | . | . | . | .
CCOc1cc(N2CCOCC2)c(OCC)cc1NC(=O)c1[nH]c(C)c(C(C)=O)c1C | . | . | . | . | 29
Cc1nnc2ccc(-c3ccc(NS(C)(=O)=O)cc3)nn12 | . | . | . | . | .
Cc1ccc(S(=O)(=O)Nc2ccc3c(c2)CC(=O)N([C@@H](C)CO)C[C@@H](C)[C@H](CN(C)Cc2ccc4c(c2)OCO4)O3)cc1 | / | / | / | . | /
CCCNC(=O)Cn1c(=O)/c(=C/c2ccc(-c3cccc([N+](=O)[O-])c3)o2)s/c1=C\C(=O)C(C)(C)C | + | . | . | . | .
CC1(C(=O)NS(=O)(=O)c2cccc(C#N)c2)CCN1C(=O)Cc1ccc(-c2ccccc2)cc1 (stereo unspecified) | . | . | . | . | .
CCOC(=O)C1=CC[C@@H](c2ccccc2)[C@@H]1C(=O)c1ccc(OC)cc1 | / | / | / | . | /
COc1ccc(NC(=O)COC(=O)CCCC2=NS(=O)(=O)c3ccccc3N2)cc1Cl | . | . | . | . | .
COc1ccc2[nH]c(C(=O)N/N=C/c3ccccc3OC)cc2c1 | . | . | . | . | 37
CC(NC(=O)c1ccc(Br)cc1)c1ccccc1 (stereo unspecified) | . | . | . | . | .
CO[C@@H]1CN(C)C(=O)c2cc(NC(=O)C3CC3)ccc2OC[C@H](C)N(Cc2nccs2)C[C@H]1C | / | / | / | . | /
NCCOc1ccccc1-c1ccccc1 | . | . | 50 | . | .
O=C(N/N=C/c1ccco1)c1cc(-c2ccncc2)nc2ccccc12 | . | . | / | . | 28
CCCC(=O)NC(NC(=S)Nc1ccc(N=Nc2ccccc2)cc1)C(Cl)(Cl)Cl (stereo unspecified) | . | . | . | . | 30
C[C@H]1CN([C@@H](C)CO)C(=O)CCCn2cc(nn2)CO[C@H]1CN(C)C(=O)Nc1ccc(-c2cccs2)cc1 | / | / | / | . | /
Cc1ccc(/C=C2/C(=O)N=C(N)N2C)s1 | + | . | . | / | .
CS(=O)(=O)c1nc(S(=O)(=O)c2ccc(Cl)cc2)c(N2CCN(CCO)CC2)s1 | + | . | . | . | .
CCC1(c2ccc(F)cc2)NC(=O)N(CC(=O)N2CCN(S(=O)(=O)c3ccc(Cl)cc3)CC2)C1=O (stereo unspecified) | . | . | . | . | .
O=C(NCc1nc2ccccc2[nH]1)C1=C[C@H](c2ccc(Br)cc2)C[C@H](OCc2ccc(CO)cc2)O1 | . | . | . | . | .
COC(=O)c1ccc(NC(=O)CCn2c(=O)oc3ccccc32)cc1 | . | . | . | . | .
CC(C)NC(=O)N(C)C[C@H]1Oc2ccc(NC(=O)Nc3ccc(C(F)(F)F)cc3)cc2C(=O)N([C@@H](C)CO)C[C@H]1C | / | / | / | . | /
Cc1ccc(C)c(COC(=O)c2cccc(S(=O)(=O)N3CCCC3)c2)c1 | . | . | . | / | .
C[C@@H]1CN([C@H](C)CO)S(=O)(=O)c2ccc(C#CC3CC3)cc2O[C@@H]1CN(C)C(=O)c1cnccn1 | / | / | / | . | /
SMILES | Myeloid diff 2 | ABCB6 inh 2 | Vif inh | RAD54 branch | Glyco luc inh
CC(=O)N(C)C[C@@H]1Oc2ncc(-c3cncnc3)cc2C(=O)N([C@@H](C)CO)C[C@H]1C | / | / | / | . | /
Cc1[nH]c2c(Cl)cccc2c(=O)c1CN1CCCC1 | . | . | . | . | .
COc1ccc(N(Cc2cc3cccc(C)c3[nH]c2=O)S(=O)(=O)c2ccc(Cl)cc2)cc1 | ? | . | . | . | .
CN1CCc2c(sc(NC(=O)c3ccc4ccccc4c3)c2C(N)=O)C1 | ? | . | . | ? | .
O=[N+]([O-])c1ccc(N=Nc2ccc(O)c3ccccc23)cc1 | + | . | . | . | .
CCc1c(C)nc2ncnn2c1Nc1ccc(C)cc1 | . | . | . | . | .
O=C(O)c1cccc(NC(=O)c2ccccc2NC(=O)c2cccc([N+](=O)[O-])c2)c1 | + | . | . | . | .
COc1cc(/C=C(\C#N)c2nnc(N3CCOCC3)n2-c2ccccc2)ccc1O | . | . | . | / | .
CO[C@H](CN(C)S(=O)(=O)c1cccc(Cl)c1)[C@@H](C)CN([C@H](C)CO)S(=O)(=O)c1cccc(Cl)c1 | / | / | / | . | /
O=c1[nH]c2ccccc2nc1/C=C/c1ccc(F)cc1 | + | . | . | . | .
Cc1nnc(NC(=O)c2sc3nc(-c4cccs4)cc(C(F)(F)F)c3c2N)s1 | + | . | . | . | .
CCOc1ccc(Br)cc1C(=O)Nc1ccc(C(=O)NCC(C)C)cc1 | + | . | . | / | 115
CCOC(=O)C1=C(C)NC(C)=C(C(=O)OCC)C1C(=O)OCC(N)=O | . | . | . | . | .
CC(C)NC(=O)N(C)C[C@H]1Oc2ncc(C#CC3CCCC3)cc2C(=O)N([C@@H](C)CO)C[C@H]1C | / | / | / | . | /
CCCOc1ccc(-c2c(C(=O)N/N=C/c3ccc(C)cc3)nnn2-c2nonc2N)cc1 | . | . | 54 | . | .
O=C(C[C@H]1C[C@@H]2c3cc(NC(=O)CC4CC4)ccc3O[C@@H]2[C@@H](CO)O1)NCc1ccccc1F | / | / | / | . | /
CC(=O)c1coc2ccc(OCC(=O)O)cc12 | + | . | . | . | .
O=C1C2C=C(I)[C@H](C[C@@H]2OCCCCCCO)[C@@]12CO2 | / | / | / | . | /
O=C(C[C@H]1C[C@@H]2c3cc(NC(=O)NC4CCCC4)ccc3O[C@@H]2[C@@H](CO)O1)NCc1ccc(Oc2ccccc2)cc1 | / | / | / | . | /
CC(C)N(C(=O)[C@H]1C[C@H](CC(=O)NCCN2CCOCC2)C(=O)N2CCc3c([nH]c4cc(CCC(=O)N(C)C)ccc34)[C@]12C)C(C)C | ? | . | 103 | . | .
C[C@H]1CN([C@@H](C)CO)C(=O)c2cc(C#CC3(O)CCCC3)cnc2O[C@H]1CN(C)C(=O)C1CCOCC1 | / | / | / | . | /
C[C@H](CO)N1C[C@H](C)[C@H](CN(C)CC2CC2)Oc2cc(-c3cccc(F)c3)ccc2S1(=O)=O | / | / | / | . | /
CC(C)(C)c1cc(C(=O)N/N=C/c2ccco2)n[nH]1 | . | . | 62 | . | .
CC1=C(C(=O)Nc2ccccc2)C(c2ccc(C)o2)n2c(s/c(=C\c3ccco3)c2=O)=N1 (stereo unspecified) | + | . | . | . | .
Cc1cc(C)cc(Nc2nc(-c3ccc(S(=O)(=O)N4CCCC4)cc3)cs2)c1 | + | . | . | / | .
Cc1cc(C)cc(N(C(=O)c2csnn2)C(C(=O)NC2CCCCC2)c2cccnc2)c1 (stereo unspecified) | . | . | . | . | .
CCS(=O)(=O)N[C@H]1CC[C@@H](CC(=O)NCc2ccccn2)O[C@H]1CO | / | / | / | . | /
CSc1ccc(CN2CCC(C)(Oc3ccc4ccccc4c3)C2)cc1 (stereo unspecified) | + | . | . | . | .

Bioassay records as filed in PubChem BioAssay.
